The record followed here is PubChem BioAssay.

A number with no mark means an inactive call. The source made the active and inactive calls. Cut-off read from the data, not from the text of the source, unless noted: active = inhibition above about 30%; inactive = the rest.

As usually defined, the inhibition is the relative decrease from the control value, in per cent.

The target in experiment [1] is Nuclear receptor coactivator 3 (Homo sapiens) (UniProt Q9Y6Q9). The experiment in a line: SRC3 coactivator transcriptional activity inhibitors, confirmation, cell-based, luminescence, quadruplicate (AID 588792;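 active = mean inhibition over 43.08%, the solvent-only control mean plus 3 SD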;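 note: 0% = DMSO treated cells and 100% = gossypol at 36 µM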). The following applies: HEK293 GAL4-SRC3 luciferase reporter, at 3.6 µM, hits give high values. In general terms: In a reporter assay the amount or activity of a reporter protein is the signal.

For experiment [2], the system named is transactivating tegument protein VP16 (Human herpesvirus 1), Gal4-VP16 luciferase reporter. Put plainly: VP16 transactivation inhibitors, counter-screen for SRC3 inhibitor project, cell-based, luminescence, high throughput (AID 588794). The note with it: mammalian cells, VP16-driven luciferase reporter luminescence; at 3.6 µM; hits give high values.

Sequence of Nuclear receptor coactivator 3 (Homo sapiens) (Q9Y6Q9 whole entry, looked up, the tested form may be a part): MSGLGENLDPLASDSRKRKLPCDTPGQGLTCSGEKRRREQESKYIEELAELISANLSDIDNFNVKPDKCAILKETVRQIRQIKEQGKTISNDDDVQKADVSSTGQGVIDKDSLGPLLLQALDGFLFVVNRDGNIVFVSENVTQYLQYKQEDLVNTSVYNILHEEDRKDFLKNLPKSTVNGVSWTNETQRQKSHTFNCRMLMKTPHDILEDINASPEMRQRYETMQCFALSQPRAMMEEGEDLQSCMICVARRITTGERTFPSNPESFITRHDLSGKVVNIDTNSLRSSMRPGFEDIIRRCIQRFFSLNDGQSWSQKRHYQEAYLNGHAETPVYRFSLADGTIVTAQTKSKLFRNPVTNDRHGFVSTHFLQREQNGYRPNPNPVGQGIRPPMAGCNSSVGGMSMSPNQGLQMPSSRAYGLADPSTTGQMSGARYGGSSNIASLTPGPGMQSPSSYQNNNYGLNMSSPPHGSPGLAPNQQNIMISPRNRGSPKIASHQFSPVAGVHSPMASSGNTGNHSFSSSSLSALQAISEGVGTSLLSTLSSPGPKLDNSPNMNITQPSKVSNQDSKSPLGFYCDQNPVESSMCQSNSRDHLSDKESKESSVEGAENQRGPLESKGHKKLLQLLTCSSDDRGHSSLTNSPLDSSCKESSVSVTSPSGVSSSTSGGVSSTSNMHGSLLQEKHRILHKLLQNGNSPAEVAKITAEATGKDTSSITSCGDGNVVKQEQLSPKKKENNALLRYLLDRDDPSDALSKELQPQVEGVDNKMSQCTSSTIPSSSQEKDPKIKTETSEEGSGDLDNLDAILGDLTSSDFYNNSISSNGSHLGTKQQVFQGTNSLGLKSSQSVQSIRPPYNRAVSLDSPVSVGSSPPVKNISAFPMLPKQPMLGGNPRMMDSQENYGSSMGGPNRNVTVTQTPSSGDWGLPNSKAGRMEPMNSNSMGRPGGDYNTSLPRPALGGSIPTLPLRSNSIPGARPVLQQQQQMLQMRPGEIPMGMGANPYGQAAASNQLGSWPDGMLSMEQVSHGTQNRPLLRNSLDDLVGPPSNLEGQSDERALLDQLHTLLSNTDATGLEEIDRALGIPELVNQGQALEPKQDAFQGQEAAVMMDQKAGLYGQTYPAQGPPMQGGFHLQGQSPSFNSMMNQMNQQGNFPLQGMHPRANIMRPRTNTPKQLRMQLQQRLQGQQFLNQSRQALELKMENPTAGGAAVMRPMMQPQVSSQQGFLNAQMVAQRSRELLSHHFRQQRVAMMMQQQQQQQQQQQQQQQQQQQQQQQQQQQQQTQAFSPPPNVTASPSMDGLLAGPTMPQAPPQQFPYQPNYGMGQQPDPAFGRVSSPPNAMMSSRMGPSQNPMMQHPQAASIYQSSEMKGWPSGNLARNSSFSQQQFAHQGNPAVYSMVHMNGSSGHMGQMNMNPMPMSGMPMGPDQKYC

Regarding `CC[C@H](C)Cc1cn([C@@H](CCCCNC(=O)OC(C)(C)C)C(=O)NCCCCCCCCCCC(=O)N2CCN(C(=O)OC(C)(C)C)CC2)nn1`, the inhibition in experiment [1] was 17.9%; in experiment [2], 22.5%.
As for `O=C(NC1CCCC1)c1cc(COc2ccc3ncccc3c2)on1`, the inhibition is 19.7% in experiment [1] and 43.3% (active) in experiment [2].
`CCOc1ccc(S(=O)(=O)N2CCN(C(=O)COc3ccc(Br)cc3)CC2)cc1`: the inhibition in experiment [1] was 14.4%; in experiment [2], 14.7%.
For `COc1ccc(CCNC(=O)C(C)n2nc(C)c3c(C)n(-c4ccc(C)cc4)nc3c2=O)c(OC)c1` (configuration not stated), the inhibition in experiment [1] is 7.11%; in experiment [2], 30.4% (active).
The matching figures for `Cc1ccc(Cl)cc1N1CCN(C(c2ccc(C#N)cc2)c2nnnn2C2CCCC2)CC1` (configuration not stated): 1.29% and 22.5%.
Regarding `CC(C(=O)c1ccc(-c2ccccc2)cc1)[n+]1ccccc1` (configuration not stated), the inhibition in experiment [1] was 5.63%; in experiment [2], 19.5%.
On to `CC(=O)c1cccc(NC(=O)c2cc(S(=O)(=O)N3CCOCC3)cs2)c1`, for which the inhibition is 2.71% in experiment [1] and 1.82% in experiment [2].
For `NC(=S)NN=C(Cc1ccccc1)Cc1ccccc1`, the inhibition is 22.4% in experiment [1] and 15.6% in experiment [2].
Take `Cc1nc(SCC(=O)NCc2ccc3c(c2)OCO3)c(C#N)c2c1CCCC2`: the inhibition is -21.9% in experiment [1] and -7.85% in experiment [2].
The matching figures for `COc1ccc(Cl)cc1C(=O)Nn1c(-c2cccs2)nc2ccccc2c1=O`: 25.5% and 22.1%.
As for `CC(=O)Nc1cccc(C(=O)/C=C/c2ccc(F)cc2)c1`, the values for the inhibition in experiment [1] and in experiment [2] were 1.7% and 2.15%, respectively.
On the same counts, the results for `CCCCC(=O)NC(c1ccco1)c1cc(Cl)c2cccnc2c1O` (configuration not stated) are 16.4% and 10.6%.
In the case of `Cc1ccc(S(=O)(=O)NCCC(=O)N2CCN(c3ccccc3)CC2)cc1C`, the inhibition was 6.68% in experiment [1] and -3.89% in experiment [2].
`O=C(NNC(=S)NCc1ccccc1)c1ccc2c(c1)OCO2`: the inhibition in experiment [1] was -11.1%; in experiment [2], -11.7%.
Take `COc1ccccc1C(CNc1ccc(S(=O)(=O)N2CCCC2)cc1[N+](=O)[O-])N(C)C` (configuration not stated): the figures for the inhibition in experiment [1] and in experiment [2] were 23.9% and 24.9%, respectively.
The matching figures for `O=C(Nc1ccc(Oc2cccnc2)nc1)c1ccc(C(F)(F)F)cc1`: 17.2% and 37.1% (active).
On the same counts, the results for `Cc1ccccc1NC(=O)C(=Cc1ccc(C(=O)O)cc1)C(=O)Nc1ccccc1C` are 27.8% and 43.2% (active).
`CC(C)c1nc(Cl)c(C#N)c2c1CCCC2`: the values for the inhibition in experiment [1] and in experiment [2] were 26% and 37% (active), respectively.
`O=C(Nc1ccccc1C(=O)Nc1nnc(C(F)(F)F)s1)c1ccccc1Cl`: the results for the inhibition in experiment [1] and in experiment [2] were 12.3% and 11%, respectively.
The matching figures for `COc1ccc(C)cc1NC(=O)CN1C(=O)CSc2ccc(S(=O)(=O)N3CCCC3)cc21`: 4.25% and 3.04%.
The matching figures for `Cc1cccc(C2(c3cccc(C)c3)CC2C(=O)Nc2ccc([N+](=O)[O-])cc2O)c1` (configuration not stated): 7.2% and 8.99%.
The matching figures for `CC1=C(C(=O)N(C)C)CC(CC(=O)NCCCCc2ccccc2)C(=O)N1Cc1ccc(C(C)(C)C)cc1` (configuration not stated): -10.1% and -1.43%.
Take `COc1ccc(NC(=O)c2cc3c(-c4ccc(OC)c(OC)c4)nn(C)c3s2)cc1OC`: the inhibition in experiment [1] was 10.7%; in experiment [2], 10.5%.
Turning to `CC(=O)c1ccc(Sc2nnnn2-c2ccccc2)c([N+](=O)[O-])c1`, the figures for the inhibition in experiment [1] and in experiment [2] were 11.4% and -10.4%, respectively.
The matching figures for `Cc1ccc(-c2csc(NC(=O)c3cccc(C)c3)c2C(=O)O)cc1`: -6.27% and 0.42%.
Take `CCOc1ccc(N(CC)C(=O)Cc2c(C(=O)O)n(C)c3ccccc23)cc1`: the inhibition was -8.28% in experiment [1] and 7.58% in experiment [2].
The matching figures for `COc1ccc(CNS(=O)(=O)c2ccc3c(c2)N(C(C)=O)CC(C)S3)cc1` (configuration not stated): 7.83% and 11.6%.
For `O=C(N/N=C/c1cc(Cl)ccc1O)c1cccnc1`, the inhibition in experiment [1] is 15.7%; in experiment [2], 41.4% (active).
The matching figures for `Cc1ccnc(OC(C(=O)O)C(OCc2ccccc2)(c2ccccc2)c2ccc(C(F)(F)F)cc2)n1` (configuration not stated): 8.84% and 12.4%.
On to `Nc1ccccc1SCC(=O)Nc1nc(-c2ccccc2)cs1`, for which the inhibition was 25% in experiment [1] and 48.4% (active) in experiment [2].
On the same counts, the results for `O=C(NNc1ccccc1)c1ccc(Cl)c(Cl)c1` are 19.8% and 58.7% (active).
In the case of `CCC(=O)N1CCN(c2ccnc3cc(Cl)ccc23)CC1`, the inhibition was 29.1% in experiment [1] and 9.02% in experiment [2].
`COc1cccc(/C=C/C(=O)OCC(=O)N2CCCC2)c1OC`: the inhibition is -12.6% in experiment [1] and -16% in experiment [2].
For the molecule `COCCN(CCOC)S(=O)(=O)c1ccc(C(=O)Nc2nc3c(s2)CCc2ccccc2-3)cc1`, the inhibition was 0.71% in experiment [1] and 0.01% in experiment [2].
`COC(=O)c1ccc2c(c1)C(C)(C)C(/C=C/c1ccc(O)cc1)=[N+]2C`: the inhibition in experiment [1] was 66.6% (active); in experiment [2] it was 52.8% (active).
On the same counts, the results for `O=C(c1ccc(Cl)cc1)C(Cn1cncn1)C(Sc1ccccc1)c1ccccc1` (configuration not stated) are 14.8% and 20.1%.
The matching figures for `CC1(C)CC(=O)C=C(C#CC2(O)CCCCC2)C1`: 19% and 1.31%.
`CCN(CC)c1ccc(/C=N/NC(=O)c2ccc3nc[nH]c3c2)c(O)c1`: the inhibition in experiment [1] was 51.3% (active); in experiment [2], 50.6% (active).
The matching figures for `CCn1nc(C(=O)OCC(=O)c2ccc3c(c2)OCCO3)c2ccccc2c1=O`: -13.9% and -5.51%.
The matching figures for `S=C(Nc1cccc2ccccc12)NN1CCCCCC1`: 43.8% (active) and 33% (active).
The matching figures for `Cc1cc(C)c2nc3nc(C)cc(C)c3c(N)c2c1`: 24.5% and 57.9% (active).
Take `CCCCCc1ccc(OCCOCCn2c[n+](C)c3ccccc32)c(CCCCC)c1`: the inhibition in experiment [1] is 25.3%; in experiment [2], 36.4% (active).
The matching figures for `C[C@H](NS(=O)(=O)c1ccc(Cl)cc1)C(=O)OCC(=O)NC(=O)Nc1ccc2c(c1)OCCO2`: -39.7% and -25.8%.
On the same counts, the results for `FC(F)(F)c1cccc(Nc2cc(-c3ccccc3)nc3ncnn23)c1` are -2.25% and -0.93%.
Regarding `Cc1ccc(S(=O)(=O)NCC(=O)N(c2ccccc2)C(C(=O)NCc2ccccc2)c2ccco2)cc1` (configuration not stated), the inhibition in experiment [1] was -2.76%; in experiment [2] it was 4.99%.
On the same counts, the results for `Cc1nc(Nc2ccc3c(c2)OCCO3)c2nnn(Cc3ccccc3Cl)c2n1` are 22.1% and -3.54%.
On to `O=C(NCC1CCCO1)c1cccc2c1C(=O)c1ccc(N3CCC(Cc4ccccc4)CC3)cc1S2(=O)=O` (configuration not stated), for which the figures for the inhibition in experiment [1] and in experiment [2] were -2.13% and 10.6%, respectively.
The matching figures for `Cc1cccc(NC(=O)c2cc(-c3cccnc3)nc3c(C)cccc23)n1`: 7.37% and 1.11%.
For `COC(=O)c1ccccc1NC1=C/C(=N\S(=O)(=O)c2cccs2)c2ccccc2C1=O`, the inhibition in experiment [1] was 2.2%; in experiment [2], 6.65%.
As to `O=C(Nc1sc2c(c1C(=O)O)CCCC2)c1ccc(Cl)cc1`, the inhibition in experiment [1] was 30.9%; in experiment [2], 50.5% (active).
Consider `O=c1[nH]c(=O)n(C2CC(O)C(CO)O2)cc1I` (configuration not stated), for which the inhibition is 23.1% in experiment [1] and 11.8% in experiment [2].
For the molecule `COc1ccc(N/N=C(/N=Nc2nc(C)cc(=O)[nH]2)c2ccccc2)cc1`, the results for the inhibition in experiment [1] and in experiment [2] were 46.6% (active) and 30.7% (active), respectively.
`Cc1cccc(/C=N/n2c(-c3ccncc3)n[nH]c2=S)c1`: the inhibition in experiment [1] was 11.2%; in experiment [2], 2.95%.
Consider `Cc1cc2[nH]c3c4ccccc4nc(C)c3c2cc1C`, for which the inhibition was 20.5% in experiment [1] and 33.8% (active) in experiment [2].
The matching figures for `CC(=O)c1cc(CC=C(C)C)c(O)c(CC=C(C)C)c1O`: 4.99% and -4.39%.
As to `COc1ccc(C(C)=O)cc1CSc1nnc(Nc2ccccc2)s1`, the inhibition in experiment [1] was 9.88%; in experiment [2], 19.3%.
For the molecule `Clc1ccc(SCc2cc(N3CCOCC3)nc(-c3ccccn3)n2)cc1`, the inhibition in experiment [1] was -5.99%; in experiment [2] it was 1.33%.
The matching figures for `Cc1ccsc1C(=O)C1CCCN(Cc2cccn2-c2ccc(Cl)cn2)C1` (configuration not stated): -3.2% and 23.2%.
On to `CC(=O)c1ccc(N2CCN(C(=O)c3nn(Cc4ccccc4)c(=O)c4ccccc34)CC2)cc1`, for which the inhibition was 13.9% in experiment [1] and -1.19% in experiment [2].
On the same counts, the results for `COc1ccc(S(=O)(=O)Nc2cc([N+](=O)[O-])ccc2OC)cc1` are -7.49% and 2.4%.
The matching figures for `O=C(CNc1cccc([N+](=O)[O-])c1)N/N=C/c1ccc([N+](=O)[O-])o1`: 32.3% and 14.3%.
With `Cn1nc(CC(=O)Nc2ccc(N3CCN(C(=O)OC(C)(C)C)CC3)cc2)c2ccccc2c1=O`, the inhibition in experiment [1] was 17.6%; in experiment [2], 42.2% (active).
For `Cc1[nH]n(C)c(=O)c1N=Nc1ccc(S(C)(=O)=O)cc1`, the inhibition in experiment [1] was 8.44%; in experiment [2] it was -1.15%.
The matching figures for `O=C1/C(=C/c2cccnc2)SC(=S)N1C1CCS(=O)(=O)C1` (configuration not stated): -0.1% and 21%.
As for `Cc1nn(C)c(C)c1CN(C)C(=O)c1cnn2c1NC(c1ccccc1)CC2C(F)(F)F` (configuration not stated), the results for the inhibition in experiment [1] and in experiment [2] were 21.2% and 3.17%, respectively.
On the same counts, the results for `COC(=O)c1ccccc1-c1ccc(C(c2c(C)[nH][nH]c2=O)c2c(C)[nH][nH]c2=O)o1` are 22.8% and -7.34%.
Turning to `O=C(CCc1ccncc1)NC1CCCc2c1cnn2-c1ccc(F)cc1F` (configuration not stated), the inhibition in experiment [1] is 0.71%; in experiment [2], 18.6%.
On the same counts, the results for `Oc1cccc2ccc(Nc3ccccn3)nc12` are 3.4% and -8.03%.
On the same counts, the results for `CCC(=O)NC(c1cccs1)c1ccc2cccnc2c1O` (configuration not stated) are 33.1% and 25.9%.
`CC(=O)/C=C/c1ccc2ccccc2n1`: the results for the inhibition in experiment [1] and in experiment [2] were -15.9% and 18.8%, respectively.
`COc1ccc(-c2csc(NC(=O)c3ccc(S(=O)(=O)N4CCc5ccccc5C4)cc3)n2)cc1`: the inhibition was 25.1% in experiment [1] and 24.1% in experiment [2].
